{"source": "the supplement of paper PMC8728848", "binders": {"B1": {"name": "Actd5 (Actinidia), P84527 (protein)", "chain": "ISSCNGPCRDLNDCDGQLICIKGKCNDDPQVGTHICRGTTHSHQPGGCKPSGTLTCRGKSYPTYDCSPPVTSSTPAKLTNNDFSEGGDDGGPSECDESYHNNNERIVALSTGWYNGGSRCGKMIRITASNGKSVSAKVVDECDSRHGCDKEHAGQPPCRNNIVDGSNAVWSALGLDKNVGVVDITWSMA"}}, "assay_in_all_cases": "glycan array binding signal (z-score within array); higher = stronger binding", "conditions_in_all_cases": "glycan notation: IUPAC condensed, linker removed", "key": {"[1]": {"biological_target": "GlcA3S(b1-3)Gal(b1-4)GlcNAc(b1-2)Man", "procedure,_shortened": "(§1)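 The binding signal is a Z-score computed within each array. Data were drawn from 3228 arrays in the Consortium for Functional Glycomics database, restricted to those with a known protein sequence. Scores were averaged over arrays of the same protein sequence at different concentrations or buffers, and over linkers, and negative values can be taken as non-binding.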"}, "[2]": {"biological_target": "GlcA3S(b1-3)Gal(b1-4)GlcNAc(b1-3)Gal(b1-4)Glc", "procedure,_shortened": "as §1"}, "[3]": {"biological_target": "GlcNAc(b1-2)[GlcNAc(b1-4)]Man(a1-3)[GlcNAc(b1-4)][GlcNAc(b1-2)Man(a1-6)]Man(b1-4)GlcNAc(b1-4)GlcNAc", "procedure,_shortened": "as §1"}, "[4]": {"biological_target": "GlcNAc(b1-3)Gal(b1-4)GlcNAc(b1-3)Gal(b1-4)GlcNAc(b1-2)Man(a1-3)[GlcNAc(b1-3)Gal(b1-4)GlcNAc(b1-3)Gal(b1-4)GlcNAc(b1-2)Man(a1-6)]Man(b1-4)GlcNAc(b1-4)[Fuc(a1-6)]GlcNAc", "procedure,_shortened": "as §1"}, "[5]": {"biological_target": "GlcNAc(b1-3)Gal(b1-4)GlcNAc(b1-6)[Gal(b1-3)]GalNAc", "procedure,_shortened": "as §1"}, "[6]": {"biological_target": "GlcNAc(b1-3)Gal(b1-4)GlcNAc(b1-6)[GlcNAc(b1-3)]Gal(b1-4)GlcNAc", "procedure,_shortened": "as §1"}, "[7]": {"biological_target": "Man(a1-2)Man(a1-2)Man(a1-3)Man", "procedure,_shortened": "as §1"}, "[8]": {"biological_target": "Man(a1-2)Man(a1-2)Man(a1-6)[Man(a1-3)]Man", "procedure,_shortened": "as §1"}, "[9]": {"biological_target": "Man(a1-2)Man(a1-3)[Man(a1-2)Man(a1-6)]Man(a1-6)[Man(a1-2)Man(a1-2)Man(a1-3)]Man(b1-4)GlcNAc(b1-4)GlcNAc", "procedure,_shortened": "as §1"}, "[10]": {"biological_target": "Man(a1-2)Man(a1-6)[Man(a1-3)]Man(a1-6)[Man(a1-2)Man(a1-2)Man(a1-3)]Man", "procedure,_shortened": "as §1"}, "[11]": {"biological_target": "Man(a1-3)[Man(a1-6)]Man(a1-6)[Man(a1-2)Man(a1-3)]Man(b1-4)GlcNAc(b1-4)GlcNAc", "procedure,_shortened": "as §1"}, "[12]": {"biological_target": "Neu5Ac(a2-3)Gal(b1-3)GlcNAc(b1-3)GalNAc", "procedure,_shortened": "as §1"}, "[13]": {"biological_target": "Neu5Ac(a2-3)Gal(b1-3)[GlcNAc(b1-6)]GalNAc", "procedure,_shortened": "as §1"}, "[14]": {"biological_target": "Neu5Ac(a2-3)Gal(b1-4)GlcNAc(b1-2)Man(a1-3)[Neu5Ac(a2-3)Gal(b1-4)GlcNAc(b1-2)Man(a1-6)]Man(b1-4)GlcNAc(b1-4)[Fuc(a1-6)]GlcNAc", "procedure,_shortened": "as §1"}, "[15]": {"biological_target": "Neu5Ac(a2-3)Gal(b1-4)GlcNAc(b1-2)[Neu5Ac(a2-3)Gal(b1-4)GlcNAc(b1-4)]Man(a1-3)[GlcNAc(b1-4)][Neu5Ac(a2-3)Gal(b1-4)GlcNAc(b1-2)[Neu5Ac(a2-3)Gal(b1-4)GlcNAc(b1-6)]Man(a1-6)]Man(b1-4)GlcNAc(b1-4)GlcNAc", "procedure,_shortened": "as §1"}, "[16]": {"biological_target": "Neu5Ac(a2-3)Gal(b1-4)GlcNAc(b1-3)Gal(b1-4)GlcNAc(b1-3)Gal(b1-4)GlcNAc(b1-2)Man(a1-3)[Neu5Ac(a2-3)Gal(b1-4)GlcNAc(b1-3)Gal(b1-4)GlcNAc(b1-3)Gal(b1-4)GlcNAc(b1-2)Man(a1-6)]GalNAc", "procedure,_shortened": "as §1"}, "[17]": {"biological_target": "Neu5Ac(a2-3)Gal(b1-4)GlcNAc(b1-3)Gal(b1-4)GlcNAc(b1-3)GalNAc", "procedure,_shortened": "as §1"}, "[18]": {"biological_target": "Neu5Ac(a2-3)Gal(b1-4)GlcNAc(b1-3)GalNAc", "procedure,_shortened": "as §1"}, "[19]": {"biological_target": "Neu5Ac(a2-3)Gal(b1-4)[Fuc(a1-3)]GlcNAc", "procedure,_shortened": "as §1"}, "[20]": {"biological_target": "Neu5Ac(a2-3)Gal(b1-4)[Fuc(a1-3)]GlcNAc(b1-3)Gal(b1-4)GlcNAc", "procedure,_shortened": "as §1"}, "[21]": {"biological_target": "Neu5Ac(a2-3)Gal(b1-4)[Fuc(a1-3)]GlcNAc(b1-6)[Gal(b1-3)]GalNAc", "procedure,_shortened": "as §1"}, "[22]": {"biological_target": "Neu5Ac(a2-3)Gal(b1-4)[Fuc(a1-3)]GlcNAc(b1-6)[Neu5Ac(a2-3)Gal(b1-3)]GalNAc", "procedure,_shortened": "as §1"}, "[23]": {"biological_target": "Neu5Ac(a2-3)Gal(b1-4)[Fuc(a1-3)]GlcNAc6S", "procedure,_shortened": "as §1"}, "[24]": {"biological_target": "Neu5Ac(a2-3)[GalNAc(b1-4)]Gal(b1-4)GlcNAc(b1-3)GalNAc", "procedure,_shortened": "as §1"}, "[25]": {"biological_target": "Neu5Ac(a2-6)Gal(b1-4)GlcNAc(b1-2)Man(a1-3)Man(b1-4)GlcNAc(b1-4)GlcNAc", "procedure,_shortened": "as §1"}, "[26]": {"biological_target": "Neu5Ac(a2-6)Gal(b1-4)GlcNAc(b1-2)Man(a1-3)[Gal(b1-4)GlcNAc(b1-2)Man(a1-6)]Man(b1-4)GlcNAc(b1-4)GlcNAc", "procedure,_shortened": "as §1"}, "[27]": {"biological_target": "Neu5Ac(a2-6)Gal(b1-4)GlcNAc(b1-2)Man(a1-3)[GlcNAc(b1-2)Man(a1-6)]Man(b1-4)GlcNAc(b1-4)GlcNAc", "procedure,_shortened": "as §1"}, "[28]": {"biological_target": "Neu5Ac(a2-6)Gal(b1-4)GlcNAc(b1-2)Man(a1-6)[GlcNAc(b1-2)Man(a1-3)]Man(b1-4)GlcNAc(b1-4)GlcNAc", "procedure,_shortened": "as §1"}, "[29]": {"biological_target": "Neu5Ac(a2-6)Gal(b1-4)GlcNAc(b1-3)Gal(b1-4)GlcNAc(b1-3)Gal(b1-4)GlcNAc(b1-2)Man(a1-3)[Neu5Ac(a2-6)Gal(b1-4)GlcNAc(b1-3)Gal(b1-4)GlcNAc(b1-3)Gal(b1-4)GlcNAc(b1-2)Man(a1-6)]GalNAc", "procedure,_shortened": "as §1"}, "[30]": {"biological_target": "Neu5Ac(a2-8)Neu5Ac(a2-3)[GalNAc(b1-4)]Gal(b1-4)Glc", "procedure,_shortened": "as §1"}, "Neu5Gc(a2-3)Gal(b1-4)Glc": {"biological_target": "Neu5Gc(a2-3)Gal(b1-4)Glc", "procedure,_shortened": "as §1"}}, "note": "The full list was thinned out, with the strongest signals kept by preference.", "data": [{"binder": "B1", "values": [{"measurement": "glycan array binding signal (z-score)", "setting": "[1]", "value": -0.597}, {"measurement": "glycan array binding signal (z-score)", "setting": "[2]", "value": -0.788}, {"measurement": "glycan array binding signal (z-score)", "setting": "[3]", "value": -0.558}, {"measurement": "glycan array binding signal (z-score)", "setting": "[4]", "value": 3.06}, {"measurement": "glycan array binding signal (z-score)", "setting": "[5]", "value": -0.776}, {"measurement": "glycan array binding signal (z-score)", "setting": "[6]", "value": 0.458}, {"measurement": "glycan array binding signal (z-score)", "setting": "[7]", "value": 0.687}, {"measurement": "glycan array binding signal (z-score)", "setting": "[8]", "value": 6.66}, {"measurement": "glycan array binding signal (z-score)", "setting": "[9]", "value": 4.17}, {"measurement": "glycan array binding signal (z-score)", "setting": "[10]", "value": 3.42}, {"measurement": "glycan array binding signal (z-score)", "setting": "[11]", "value": 5.03}, {"measurement": "glycan array binding signal (z-score)", "setting": "[12]", "value": -0.064}, {"measurement": "glycan array binding signal (z-score)", "setting": "[13]", "value": -0.32}, {"measurement": "glycan array binding signal (z-score)", "setting": "[14]", "value": -0.173}, {"measurement": "glycan array binding signal (z-score)", "setting": "[15]", "value": -0.296}, {"measurement": "glycan array binding signal (z-score)", "setting": "[16]", "value": 5.66}, {"measurement": "glycan array binding signal (z-score)", "setting": "[17]", "value": -0.279}, {"measurement": "glycan array binding signal (z-score)", "setting": "[18]", "value": 0.374}, {"measurement": "glycan array binding signal (z-score)", "setting": "[19]", "value": -0.42}, {"measurement": "glycan array binding signal (z-score)", "setting": "[20]", "value": 0.65}, {"measurement": "glycan array binding signal (z-score)", "setting": "[21]", "value": 1.5}, {"measurement": "glycan array binding signal (z-score)", "setting": "[22]", "value": -0.33}, {"measurement": "glycan array binding signal (z-score)", "setting": "[23]", "value": -0.958}, {"measurement": "glycan array binding signal (z-score)", "setting": "[24]", "value": 0.22}, {"measurement": "glycan array binding signal (z-score)", "setting": "[25]", "value": -0.071}, {"measurement": "glycan array binding signal (z-score)", "setting": "[26]", "value": -0.093}, {"measurement": "glycan array binding signal (z-score)", "setting": "[27]", "value": -0.252}, {"measurement": "glycan array binding signal (z-score)", "setting": "[28]", "value": -0.496}, {"measurement": "glycan array binding signal (z-score)", "setting": "[29]", "value": 3.79}, {"measurement": "glycan array binding signal (z-score)", "setting": "[30]", "value": -0.363}, {"measurement": "glycan array binding signal (z-score)", "setting": "Neu5Gc(a2-3)Gal(b1-4)Glc", "value": 0.046}]}]}
